TDP1 cell CPT = DT40-hTDP1 cell growth loss with CPT. chicken DT40 Tdp1-/-;hTDP1 cells + 20 nM CPT, ATP luminescence, 48 h. Potency, µM (highest dose often 46.2 µM), without a hit: at the highest dose activity change, negative = growth inhibition, usual class: inhibitors. 420,000 tested, 12% active. AID 686979; also: potency is read from the fitted curve at half-maximal effect; nearly all actives have a fitted effect of over 55% in size
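Chicken DT40 Tdp1-/- cells complemented with human TDP1, 400 cells/well, exposed to compounds plus 20 nM camptothecin for at least 48 h at 37 C; viability read as ATP content by CellTiter-Glo luminescence.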
ALOX12 inh = blocks human arachidonate 12S-lipoxygenase; P18054; purified 12hLO, xylenol orange hydroperoxide absorbance; Potency, µM (top dose mostly 108 µM), inactives show at the top dose activity change, negative = inhibition, most hits filed as inhibitors; 580,000 tested, 1.1% active; also: potency is read from the fitted curve at half-maximal effect
Target sequence (P18054 whole entry, looked up): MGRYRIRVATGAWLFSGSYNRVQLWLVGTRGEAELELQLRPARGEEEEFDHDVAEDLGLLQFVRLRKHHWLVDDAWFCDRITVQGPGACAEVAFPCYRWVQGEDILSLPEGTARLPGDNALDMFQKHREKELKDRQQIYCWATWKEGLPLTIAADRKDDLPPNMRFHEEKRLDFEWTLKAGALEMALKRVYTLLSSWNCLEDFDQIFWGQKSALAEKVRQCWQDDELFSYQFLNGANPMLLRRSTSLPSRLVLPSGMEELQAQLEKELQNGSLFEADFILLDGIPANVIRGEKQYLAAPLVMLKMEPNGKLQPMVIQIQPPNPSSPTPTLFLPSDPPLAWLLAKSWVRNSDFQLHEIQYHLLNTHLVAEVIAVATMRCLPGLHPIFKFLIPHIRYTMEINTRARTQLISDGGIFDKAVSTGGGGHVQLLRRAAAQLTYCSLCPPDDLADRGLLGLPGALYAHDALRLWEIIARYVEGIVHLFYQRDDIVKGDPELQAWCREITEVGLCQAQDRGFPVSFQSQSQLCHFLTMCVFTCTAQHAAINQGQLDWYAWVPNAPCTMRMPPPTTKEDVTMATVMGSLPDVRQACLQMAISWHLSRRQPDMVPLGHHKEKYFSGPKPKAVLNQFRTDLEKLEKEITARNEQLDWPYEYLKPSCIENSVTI
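Purified human 12hLO at 150 nM in 25 mM Hepes, 0.01% Triton X-100, pH 7.0, preincubated 15 min at room temperature with compound. Reaction started with 40 uM arachidonic acid, 30 min at room temperature. Hydroperoxide measured by Fe-xylenol orange, 573/405 nm absorbance ratio.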
IL-1B inflam inh = inflammasome signaling inhibition, IL-1 beta readout. THP-1 LPS/ATP IL-1B secretion, AlphaLISA, 16 h; hits give low values. activity change, % at 57.5 µM. AID 743279. 360,000 tested, 4.7% active; in the data active = activity change below about -50%; inconclusive = mostly about -30% to -49%
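THP-1 cells pretreated 1 hr with compounds (up to 57.5 uM final), then stimulated with LPS (250 ng/mL final) plus ATP (1.25 mM final); secreted IL-1B measured by AlphaLISA after 16 hr, decreased signal indicating inhibition.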
HT1080 IDH1KD tx = toxicity to HT-1080 IDH1 knockdown cells (counter line); HT-1080 IDH1 knockdown viability, ATP luminescence, 48 h; Potency, µM (highest dose often 46.1 µM), for inactives: at the highest dose activity, negative = toxicity, hits mostly cytotoxic; 360,000 tested, 2% active;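 also: potency is read from the fitted curve at half-maximal effect; 0% = DMSO wells and -100% = cell-free medium wells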
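Cytotoxicity counter-line: IDH1KD HT-1080, 48 h, CellTiter-Glo. Curves classed by r2, magnitude and activity.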
HT1080-NT tox = kills 2HG-producing HT-1080-NT fibrosarcoma cells. HT-1080-NT fibrosarcoma viability, CellTiter-Glo ATP luminescence, 48 h. Potency, µM (top dose mostly 46.1 µM), without a hit: at the top dose activity, negative = less viability, most hits filed as cytotoxic. 360,000 tested, 1.6% active. AID 686970;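 also: NT is the 2HG producing partner of a matched IDH1 knockdown line; potency is read from the fitted curve at half-maximal effect; 0% = DMSO-treated cells and -100% = media-only wells without cells; nearly all actives have a fitted effect of over 55% in size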
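750 cells/well, RPMI + 5% FBS; 2 h settle, compound pin-transfer, 48 h at 37 degrees C. CellTiter-Glo 10 min RT, luminescence. Normalized to DMSO and media-only wells.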
DT40 TDP1 no CPT = qHTS for Inhibitors of human tyrosyl-DNA phosphodiesterase 1 (TDP1): qHTS in cells in absence of CPT; AID 686978, 2013; 420,000 tested, 15% active; Potency, µM (doses to about 46.2 µM), for inactives: at the top dose activity change, negative = growth inhibition, usual class: inhibitors; DT40 Tdp1-/- hTDP1 cells, no CPT, ATP luminescence, 48 h; also: potency is read from the fitted curve at half-maximal effect; nearly all actives have a fitted effect of over 55% in size
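Growth of hTDP1-complemented DT40 Tdp1-knockout cells is measured by ATP luminescence after at least 48 hr compound exposure at 37 °C, with DMSO substituting for the 20 nM CPT used in the parallel screen.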
Numbers without * were called inactive; ? = inconclusive; nt = not tested or not shown; ! = not active in a repeat; [ ] = dose if it differs, or a comment. The full list was thinned out, with hits kept by preference. Unless noted, calls follow the shape of the dose curve; as a rule, active = well fitted curve in the direction sought with a large enough effect; inconclusive = small, poorly fitted or top-dose-only effect, or another doubt; inactive = no such curve, though single readings can be large; an effect the other way counts as inactive or inconclusive. Unless noted, % is scaled to controls: 0 for no effect and ±100 for the full control effect.

SMILES	TDP1 cell CPT	ALOX12 inh	IL-1B inflam inh	HT1080 IDH1KD tx	HT1080-NT tox	DT40 TDP1 no CPT
CCCCn1c(CCNC(=O)c2ccco2)nc2ccccc21	?	-29%	4	-7%	0%	?
CCN(CC)c1ccc2c(Cl)c(Br)c(=O)oc2c1	18µM*	nt	-100*	21µM*	18µM*	23µM*
COc1cccc(NS(=O)(=O)c2ccc(Br)s2)c1	-3%	-5%	4	9%	9%	-22%
Cc1cc(=O)c2c(O)c3c(O)cc(=O)c4c3c3c(cc(O)c1c23)C(C)(C)C=4O	1µM*!	?	nt	nt	nt	0.73µM*
COc1ccc(CNC(=O)C23CCC(=O)N2CCS3)cc1 (stereo not drawn)	nt	4%	nt	nt	nt	nt
O=C(Cn1nc(N2CCN(c3ccccc3)CC2)ccc1=O)Nc1ccc(F)c(Cl)c1	nt	-22%	nt	nt	nt	nt
Cc1cc(C(=O)N2C[C@@H](CO)[C@H](c3ccccn3)C2)no1	nt	35%	nt	nt	nt	nt
COCCNC(=O)CSc1ccc(-c2nc3ccccc3[nH]2)cn1	-14%	-9%	48	3%	5%	8%
COCCOC1CN(C2CCN(Cc3ccccc3)CC2)C12CCCCC2 (stereo not drawn)	nt	62%	nt	nt	nt	nt
CCC(CC)C(=O)Nc1cccc(-c2nc3ccccc3o2)c1	?	-8%	-23	15%[9.24 µM]	?	16µM*
N/C(=N\OC(=O)COc1ccc2ccccc2c1)c1ccncc1	21µM*	nt	-15	-7%	-6%	?
COc1cccc(C2=NS(=O)(=O)N(C)C(C(=O)NCC(C)C)=C2)c1	nt	-6%	nt	nt	nt	nt
O=S(=O)(c1ccccc1)N1CCN(c2ccnc3cc(Cl)ccc23)CC1	16µM*	-6%	-86*	?	-27%	?
CCN(CC)S(=O)(=O)c1ccc(N2CCCC2)c(NC(=O)Cc2ccc(OC)cc2)c1	?	?	-1	14%	0%	21µM*
COC(=O)CCC/C=C1/SCC(NC(=O)c2ccccc2)C1=O (stereo not drawn)	26µM*	-23%	3	-4%	-3%	16µM*
C=CCc1c(C)nc2c(OC)cccc2c1Cl	?	-3%	16	-2%	-6%	?
COc1ccc(/C=C/c2sc3ccccc3[n+]2CCCCI)cc1OC	7.9µM*	nt	nt	nt	nt	13µM*
Cc1ccc(NC(=O)c2ccc([N+](=O)[O-])o2)c(C)c1	23µM*	-5%	-68*	?	-1%	?
COc1cc2c(cc1OC)C(c1cccs1)N(C(=S)NC(C)C)CC2 (stereo not drawn)	?	158%	-27	-11%	?	15µM*
CC1=C(C(=O)N(C(C)C)C(C)C)CC(CC(=O)NCCN2CCOCC2)C(=O)N1Cc1ccc(F)cc1 (stereo not drawn)	0%	1%	-2	18%	19%	12%
CC(=O)N(Cc1ccccc1)c1nc(-c2ccccc2)cs1	1%	61%	-18	-9%	-1%	?
Oc1[nH]c2ccc(Br)cc2c1N=Nc1ccc(C(F)(F)F)cn1	?	-3%	-57*	-8%	2%	?
Cc1nc(Nc2ccc(Cl)cc2Cl)sc1C(=O)Nc1ccccc1	26µM*	-20%	-94*	26%	18%	18µM*
NC(=O)c1sc2nc(-c3ccccc3)c3c(c2c1N)CCCC3	?	-24%	8	-1%	-7%	16µM*
NS(=O)(=O)c1ccc(NC(=O)c2ccc(Cl)c(S(=O)(=O)NCc3ccco3)c2)cc1	?	108%	34	0%	0%	-24%
SMILES	TDP1 cell CPT	ALOX12 inh	IL-1B inflam inh	HT1080 IDH1KD tx	HT1080-NT tox	DT40 TDP1 no CPT
COc1ccc(NC(=S)N2CCN(Cc3cccc(F)c3)CC2)c(OC)c1	23µM*	34%	26	8%	10%	21µM*
Cc1csc(NC(=O)c2cc3c(s2)CCCC3)n1	?	?	-19	-26%	-22%	12µM*
CCN(CC)S(=O)(=O)c1ccc(N2CCN(C)CC2)c(NC(=O)Nc2ccc(C)cc2)c1	?	?	nt	21µM*	8.2µM*	?
CCOC(=O)C1CCCN(C(=O)c2ccc3c(c2)N(Cc2ccccc2F)C(=O)c2ccccc2S3=O)C1 (stereo not drawn)	?	-21%	nt	nt	nt	16µM*
O=C(CCNC(=O)c1ccccc1Cl)Nc1nc(-c2ccc(F)cc2)cs1	?	-29%	-69*	1%	3%	?
CC(=O)Nc1ccc(NC(=O)COc2ccc3c(C)cc(=O)oc3c2)cc1	nt	0%	nt	nt	nt	nt
O=C1CCN(C(=O)c2ccco2)CCCC(c2nc(-c3ccccc3)no2)CCN1 (stereo not drawn)	nt	34%	nt	nt	nt	nt
CCS(=O)(=O)CC(=O)N1CCn2nc(C(=O)Nc3ccccc3)cc2C1	nt	43%	nt	nt	nt	nt
CCOC(=O)c1c(C2CC2)csc1NC(=O)COC(=O)c1cc(OC)c(OC)cc1[N+](=O)[O-]	?	-6%	28	7%	4%	21µM*
CCCOc1ccc(NC(=O)COc2ccc(C)cc2)c2cccnc12	nt	7%	nt	nt	nt	nt
COc1cccc(OC)c1C(=O)Oc1ccc2c(c1)O/C(=C\c1ccncc1)C2=O	18µM*	-14%	-101*	?	18µM*	12µM*
COc1ccc(-c2noc(-c3ccc(NC4CCCCC4)c([N+](=O)[O-])c3)n2)cc1OC	21µM*	0%	nt	nt	nt	?
CC(C)N=c1scc(-c2cccs2)n1/N=C/c1ccc(O)c(O)c1O	13µM*	14µM*	-83*	16µM*	?	13µM*
Nc1ncnc2c1ncn2[C@@H]1O[C@H](C(=O)NS(=O)(=O)c2cccc(F)c2)[C@@H](O)[C@H]1O	3%	1%	9	5%	3%	6%
O=S(=O)(c1cccc(NC(=S)N2CCN(c3ccccc3)CC2)c1)C(F)F	13µM*	-3%	-15	1%	-1%	16µM*
CC(C)=CCC/C(C)=C/CNC(=O)CC1C[C@H](C(=O)N2CCOCC2)[C@@]2(C)c3[nH]c4ccccc4c3CCN2C1=O (stereo partly drawn)	13µM*	?	?	8%	4%	12µM*
CCCOC(=O)CNC(=O)c1cc(OC)cc(OC)c1	nt	-5%	nt	nt	nt	nt
CC(Cc1cnccn1)Nc1ccc(-c2nc(-c3cccc(Cl)c3)no2)cn1 (stereo not drawn)	nt	54%	nt	nt	nt	nt
COc1ccccc1-c1c(C)oc2c(CN3CCCCC3C)c(O)ccc2c1=O (stereo not drawn)	3%	0%	17	10%	9%	13%
CC(C)c1ccc(NC(=O)c2ccc3c(c2)CCCN3S(C)(=O)=O)cc1	6.5µM*	-22%	nt	nt	nt	4.1µM*
O=C(NCC1CCCO1)c1cc(-c2ccccc2)nc2ccc(Br)cc12 (stereo not drawn)	?	-7%	-6	2%	-4%	?

Bioassay records as filed in PubChem.
